# According to PubChem BioAssay (NCATS):
# Records with an inconclusive call do not appear. The source made the active and inactive calls. Calls come from the whole dose curve; as a rule, active = well fitted cell-killing curve with a large enough effect; inconclusive = small, poorly fitted or top-dose-only effect, or effect the other way; inactive = no such curve, though single readings can be large or run the other way.
# Assay: qHTS assay to identify small molecule inhibitors of chordoma cells - UCH-1 (AID 1259355); note: nearly all actives have a fitted effect of over 55% in size
# Settings: UCH-1 chordoma viability, CellTiter-Glo, 48 h, combination, with auranofin plus four topoisomerase inhibitors; series mostly up to 46.1 µM; activity, negative = inhibition: at the top concentration
# Source text: NIH Chemical Genomics Center [NCGC]
# Chordoma is a rare and slow growing tumor that can occur anywhere along the spine, from the base of the skull to the tailbone. Current treatment options for chordoma is surgery and radiation therapy for those who are not candidates for surgery. But chordomas tend to return in the same location or surrounding areas of the original tumor after surgery and/or radiation. Chemotherapy can slow down the progression of the tumor. As chordoma is slow growing, the general cytotoxic agents that kill fast growing cells are ineffective, and some patients have been reported to respond to molecularly targeted drugs.
# NCATS Pharmaceutical Collection (NPC) containing approximately 3000 clinically approved and investigational drugs were used to screen at 15 concentrations in a chordoma cell lines, UCH-1, to identify small molecule compounds that can inhibit chordoma cell growth.
# NCGC Assay Protocol Summary:
# Human chordoma cell line UCH-1 was dispensed at 800 per well in 4uL of culture medium into white solid bottom 1536-well plates (Corning Life Sciences, Corning, NY) using a Multidrop Combi (Thermo Scientific, Waltham, MA) dispenser. The assay plates were incubated at 37 C and 5% CO2 for an overnight, and then 23nL of compounds dissolved in DMSO and positive control were transferred using a Pintool station (Wako, San Diego, CA). Compound treatment was followed by the addition of 1uL of the combination compounds (1uM Auranofin, 500nM each of Camptothecin, Doxorubicin, Rubitecan, and Topotecan) and assay medium to each well of the assay plates using Flying Reagent Dispenser (FRD, Aurora Discovery, San Diego, CA). The assay plates were incubated at 37 C and 5% CO2 for 48hr. Then 5uL of CellTiter-Glo reagent (Promega Corporation, Madison, WI) was added to each well of the assay plates using FRD. After 30min incubation at room temperature, the luminescence signal was quantified using a ViewLux plate reader (PerkinElmer, Shelton, CT).
# % is set by controls: 0 for no effect and ±100 for the full control effect.
row,Compound,"activity, negative = inhibition"
1,Cc1onc(-c2ccccc2)c1-c1ccc(S(N)(=O)=O)cc1,2.16% (inactive)
2,Cc1c(NC(=O)c2cccnc2)c(=O)n(-c2ccccc2)n1C,-1.42% [at 20.6 µM] (inactive)
3,CCOc1cc(NC(C)=O)ccc1C(=O)OC,-1% (inactive)
4,CC(=O)SC[C@@H](Cc1ccccc1)C(=O)NCC(=O)OCc1ccccc1,-2.32% [at 20.6 µM] (inactive)
5,NC(=O)NC1NC(=O)NC1=O (stereo not given),-24% [at 20.6 µM] (inactive)
6,CCCCC1(COC(=O)CCC(=O)O)C(=O)N(c2ccccc2)N(c2ccccc2)C1=O,-28.9% [at 20.6 µM] (inactive)
7,CCOC(=O)c1cccnc1,-8.31% (inactive)
8,O=C(/C=C/c1ccc(O)c(O)c1)O[C@@H]1C[C@@](OC(=O)/C=C/c2ccc(O)c(O)c2)(C(=O)O)C[C@@H](O)[C@@H]1O,-10.9% (inactive)
9,COc1nccnc1NS(=O)(=O)c1ccc(N)cc1,-57.3% (inactive)
10,C[C@@H](c1ncncc1F)C(O)(Cn1cncn1)c1ccc(F)cc1F (stereo not given in full),-3.42% (inactive)
11,O=C(c1ccccc1)C(O)c1ccccc1 (stereo not given),-1.26% (inactive)
12,O=C1c2ccccc2S(=O)(=O)N1CCCCN1CCN(c2ncccn2)CC1,-28.9% (inactive)
13,CC1CCN(CCCC(=O)c2ccc(F)cc2)CC1,-7.6% (inactive)
14,CC(CSC(=O)c1ccccc1)C(=O)N1C[C@@H](Sc2ccccc2)C[C@H]1C(=O)O (stereo not given in full),-7.43% (inactive)
15,CC(C)(C)C(=O)OCOC(=O)[C@@H]1N2C(=O)[C@@H](NC(=O)[C@H](N)c3ccccc3)[C@H]2SC1(C)C,-21.4% [at 20.6 µM] (inactive)
16,CN(C(=O)c1c(O)c2ccccc2n(C)c1=O)c1ccccc1,-17.2% (inactive)
17,CCCCCCCC(=O)OCC(O)CO (stereo not given),-3.64% (inactive)
18,CCCNC(C)(C)COC(=O)c1ccccc1,-2.27% (inactive)
19,NNc1nnc(NN)c2ccccc12,-7.02% (inactive)
20,O=C(O)C(S)C(S)C(=O)O (stereo not given),-13.5% (inactive)

row,Compound,"activity, negative = inhibition"
1,Cc1cc(OI)c(C(C)C)cc1-c1cc(C(C)C)c(OI)cc1C,-36.6% (inactive)
2,CCOC(=O)[C@H](CCc1ccccc1)N[C@@H](C)C(=O)N1CCC[C@H]1C(=O)O,5.69% (inactive)
3,CCN1CC(CCN2CCOCC2)C(c2ccccc2)(c2ccccc2)C1=O (stereo not given),-14.9% (inactive)
4,CC(=O)[C@@]1(O)CC[C@H]2[C@@H]3C[C@H](C)C4=CC(=O)C=C[C@]4(C)[C@@]3(F)[C@@H](O)C[C@@]21C,-7.96% [at 20.6 µM] (inactive)
5,O=C(O)CNC(=O)c1ccccc1I,-12.4% (inactive)
6,FC(F)(F)C(Cl)Br (stereo not given),6.76% (inactive)
7,CCCCCCCCCCCCCCCCN,-7.28% (inactive)
8,CN[C@@H]1[C@H](O)[C@H](NC)[C@H]2O[C@@]3(O)C(=O)C[C@@H](C)O[C@H]3O[C@@H]2[C@H]1O,3.53% [at 20.6 µM] (inactive)
9,CCOc1ccc(C(=O)OCCN(CC)CC)cc1,-23.5% (inactive)
10,O=c1[nH]c2cc(C(F)(F)F)c(N3CCOCC3)cc2n(CP(=O)(O)O)c1=O,-11% (inactive)
11,CC(C)CCCC(C)CCCC(C)CCCCC(C)CCCC(C)CCCC(C)C (stereo not given),6.4% (inactive)
12,CN1CCCN=C1COC(=O)C(O)(c1ccccc1)C1CCCCC1 (stereo not given),-8.97% (inactive)
13,NS(=O)(=O)c1ccc(C(=O)O)cc1,-3.03% (inactive)
14,Cc1[nH]c(C)c(Cl)c(=O)c1Cl,-1.81% (inactive)
15,O=C(O)CCC(=O)O,-2.1% (inactive)
16,Nc1ncnc(Nc2ccccc2)n1,-7.88% (inactive)
17,COCC(=O)Nc1c(I)c(C(=O)NCC(O)CO)c(I)c(C(=O)N(C)CC(O)CO)c1I (stereo not given),-17.7% [at 20.6 µM] (inactive)
18,NS(=O)(=O)c1ccc(NC(=O)CCC(=O)O)cc1,-4.14% (inactive)
19,O[C@@H]1CO[C@H]2[C@@H]1OC[C@@H]2O,-3.01% (inactive)
20,O=C1c2ccccc2C(=O)C1c1ccc(Br)cc1,-12.4% (inactive)
